Values joined by “and” are separate entries in the source; they are usually repeats but may differ in a detail not shown here. Equal entries are not always repeated. About 83,000 compounds went through this panel and 20% of them were active in at least one assay; those are over-represented in the sample as a whole.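 Plates (96-well) were seeded with cells, treated with compound at one concentration, and incubated for 48 hours before percent growth was determined.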 Unmarked numbers belong to inactive results. Active and inactive are the calls of the source. Rule for the calls: active = growth percent below 10; inactive = the rest.
tested on: HL-60(TB) leukemia; assay: NCI-60 one-dose screen, 48 h (100 = growth as untreated, 0 = no growth, -100 = all killed); details: 10 µM unless noted

SMILES | growth
CCNC(=S)NNC(=O)c1cc2ccc1CCc1ccc(cc1)CC2 | 100%
Cc1cc2c(F)c(Oc3ncnc(Nc4ccc(N5C[C@@H](C)N[C@@H](C)C5)cc4)c3C#N)cc(F)c2[nH]1 | -54.6% (active)
COc1ccc(C2C=C(c3ccc(Cl)c(Cl)c3)N=C3SC(C)=CN32)cc1OC (centres undefined) | 63.3%
Cc1nn(-c2ccccc2)c(N2CCOCC2)c1-c1nc2ccc([N+](=O)[O-])cc2[nH]1 | 77.1%
O=C(O)c1cn(C2CC2)c2cc(N3CCN(C(=O)N(c4ccccc4)c4nc(-c5ccccc5)cs4)CC3)c(F)cc2c1=O | -39.9% (active)
CCCCCCCCCCCCN1CCCC(C)C1 (centres undefined) | 55.6%
COc1ccc(/C=C/C(=O)c2c(C)nc3ccccc3c2/C=C/c2ccccc2)c(OC)c1 | 66.7%
O=c1[nH]c2ccccc2n1C1CCN(CCOc2ccccc2)CC1 | 50%
CC/C=C\C[C@H]1C/C=C2/C(=O)C=C[C@@H]2C/C=C\CCCC(=O)O1 | -27.2% (active)
Nc1c(Br)cc(Br)c2c1[nH]c(=O)c1ccccc12 | 89.8%
CC1=C(/C=C/C(C)=C/C=C/C(C)=C/C(=O)O)C(C)(C)CCC1 | 79.2% and 46.2% and 67%
N#CC1CCc2c(c(-c3cn[nH]c3C(F)(F)F)nc3c(F)cc4[nH]ncc4c23)C1 (centres undefined) | 47%
COc1cccc(NC(=O)[C@H](C(C)C)n2c(=O)[nH]c3ccccc3c2=O)c1 | 86.2%
O=C(O)C1CCN(S(=O)(=O)c2ccc(-c3ccccc3)cc2)CC1 | 45.6%
CCN1Cc2c(/C=C/c3ccccc3)nc3ccc(OC)cc3c2N(c2cccc(Cl)c2)C1 | 23.6%
Cc1ccc(-c2nc(N3CCNCC3)c3oc(-c4ccccc4)nc3n2)cc1 | -66.6% (active)
Cc1ccncc1NC=O | 105%
CN1CCN(C(=O)OCc2ccc3c(Cl)cc(Cl)c(O)c3n2)CC1 | -18.9% (active)
COc1ccc(/C=C/C(=O)Nc2cccnc2Nc2ccc(F)cc2)cc1 | 84.3%
Oc1ccc(O)c(-[n+]2ccccc2)c1 | 101%

SMILES | growth
N#C/C(=C\c1ccc[nH]1)c1cc2ccccc2[nH]1 | 64.8%
C=C1C(=O)O[C@H]2[C@H]1CC/C(COC(=O)NC1CCC(O)CC1)=C\CC[C@@]1(C)O[C@@H]21 (some centres undefined) | 70.6% and 62.5%
Cc1ccc(S(=O)(=O)NCCCNc2nccc(-c3c(-c4cccc(F)c4)nc4occn34)n2)cc1 | 44.8%
COc1ccc(/C=C2\COc3ccc(O)cc3C2=O)c(OC)c1OC | 12.7%
COc1cc2c(c(OC)c1OC)-c1ccc(OC)c(=O)cc1[C@@H](NC(=O)CCl)CC2 | -7.51% (active)
COc1ccc(-c2nc3sc(-c4ccccc4)c(-c4ccccc4)n3c2/C=C/C(=O)c2ccccn2)cc1 | 50.5%
C#Cc1cccc(NC(=O)Nc2ccc(NC(=O)CCl)cc2)c1 | 0.172% [8.25 µM] (active)
COc1cc2c3c(n([C@@H]4CCOC4)c(=O)c2cc1OC)-c1cc2c(cc1C3=O)OCO2 | 26.3%
COc1cc(-c2nnc(-c3nc(-c4cc(OC)c(OC)c(OC)c4)n4ccccc34)o2)ccc1N | 64.8%
O=C(Nc1cc(C(F)(F)F)cc(C(F)(F)F)c1)c1cc(Cl)ccc1O | -24.6% (active) and -49% (active)
N#Cc1c2c(nn(-c3ccccc3)c1=O)C(O)=C([N+](=O)[O-])C(c1ccccc1)C2 (centres undefined) | 58.5%
Fc1cc2c(cc1Cl)N(c1ncnc3ccc(-c4cnc5[nH]ncc5c4)cc13)CC2 | 66.5%
O=C(OCc1ccccc1)c1ccccc1 | 132% and 98.4%
Nc1nc2c(nnn2Cc2ccc(Cl)c(Cl)c2)c(=O)[nH]1 | 95%
N#CC1=C(Nc2ccccc2Cl)SC(c2ccccc2O)NC1=O (centres undefined) | 93.1%
NC(=S)N1N=C(c2ccccc2)CC1c1cn(-c2ccccc2)nc1-c1ccc(OCc2ccccc2)cc1 (centres undefined) | 114%
Nc1ccn(-c2ccc(Br)cc2)c(=O)n1 | 125%
CCn1c(Cc2ccccc2Nc2c(Cl)cccc2Cl)nnc1SCC(=O)Nc1ccccc1C(F)(F)F | 86.9%
Nc1cc2ccccc2c(O)c1O | 4.42% (active)

— PubChem BioAssay (NCI)
